Calls of active or inactive are those of the source. How the source made its calls: active means hit-call score of the fitted dose curve at least 0.9, where 1 is the maximum; inactive means score below 0.9.
Assay: ATG_NRF2_ARE_CIS: Attagene CIS-FACTORIAL HepG2 Assay for human Nuclear Factor Erythroid 2 Related Factor 2 (NFR2) response to Antioxidant Response Elements (ARE) (AID 2282992)
Conditions: HepG2 Attagene ARE/NRF2 reporter, transcription factor activity; actives raise or lower the signal
Protocol: ATG_CIS is a cell-based, multiplexed-readout assay that uses HepG2, a human liver cell line, with measurements taken at 24 hours after chemical dosing in a 24-well plate.ATG_NRF2_ARE_CIS is one of 52 assay component(s) measured or calculated from the ATG_CIS assay. It is designed to make measurements of mRNA induction, a form of inducible reporter, as detected with fluorescence intensity signals by Reverse transcription polymerase chain reaction (RT-PCR) and Capillary electrophoresis technology.Data from the assay component ATG_NRF2_ARE_CIS was analyzed into 1 assay endpoint. This assay endpoint, ATG_NRF2_ARE_CIS, was analyzed with bidirectional fitting relative to DMSO as the negative control and baseline of activity. Using a type of inducible reporter, measures of mRNA for gain or loss-of-signal activity can be used to understand the reporter gene at the transcription factor-level as they relate to the gene NFE2L2. Furthermore, this assay endpoint can be referred to as a primary readout, because this assay has produced multiple assay endpoints where this one serves a reporter gene function. To generalize the intended target to other relatable targets, this assay endpoint is annotated to the dna binding intended target family, where the subfamily is basic leucine zipper.
Human liver HepG2 cells are transiently transfected with multiple reporter transcription units (MRTUs) in 6-well plates using FuGene 6 reagent (Roche; 3 ml FuGene/1 mg DNA). The MRTU constructs are regulated by a cis-regulating element (promoter). […] A major difference between the CIS and TRANS system is that in CIS activities of endogenous TFs are measured, whereas the TRANS assay evaluates changes in activities of exogenous, chimeric NR-Gal4 proteins. […] At the end of 24 hour incubation, total RNA was isolated using TriZol reagent (Invitrogen). The isolated RNA is then reverse-transcribed using oligo(dT) primer and Mo-MLV reverse transcriptase (Invitrogen) with DNAse I (Ambion) treatment for 30 min. The one-tenth of the produced cDNA was amplified by PCR using Taq DNA polymerase (Invitrogen) and two reporter sequence-specific primers. The PCR products were fluorescently labeled by primer extension with 6-arboxyfluorescein (6-FAM) 5'-labeled reporter sequence-specific primer (2 min at 95 C, 20 s at 68 C and 10 min at 72 C) and these products were digested with 5U of HpaI (New England Biolabs) for 2h at 37 C. The fragments were purified using Qiaquick PCR columns (Qiagen), analyzed on an ABI 3130xL genetic analyzer (Applied Biosystems) with peak positions identified by using a set of X-rhodamine (ROX)-labeled MapMarker1000 molecular weight standards (BioVentures). The raw capillary electrophoresis data was processed using Attagraph software (Attagene).

For CCCC(C)CCC(C)=O (stereo not given), which outcome is on record?
Its outcome is “inactive”.

For CCOCC(=O)O, which outcome is on record?
Its outcome is “inactive”.

For COc1c2ccoc2cc2oc(=O)ccc12, which outcome is on record?
The outcome was “inactive”.

With Cc1cc(C)c(C)c(O)c1 as the molecule, how does the outcome read?
Its outcome is “inactive”.

With Nc1ccc(Cl)cc1Cl as the molecule, how does the outcome read?
Its outcome is “inactive”.

With Cc1cccc(N(C)C(=S)Oc2ccc3ccccc3c2)c1 as the molecule, how does the AC50 read?
The AC50 was 19.8 µM (active).

Which outcome does the source give for CCCCCCCCCCc1ccccc1 here?
Its outcome is “inactive”.

Which AC50 does the source give for C=C(C)[C@@H]1CCC2=CCC[C@@H](C)[C@]2(C)C1 here?
Its AC50 is 87.3 µM (active).

For C=C[C@](C)(O)CC[C@@H]1[C@@]2(C)CCCC(C)(C)[C@@H]2CC[C@@]1(C)O, which AC50 is on record?
The AC50 was 6.58 µM (active).

Which outcome does the source give for FC(F)(F)C(=NOCC1OCCO1)c1ccc(Cl)cc1 here?
The outcome was “inactive”.

For C=C(C)c1cccc(C(C)(C)N=C=O)c1, which outcome is on record?
The outcome was “inactive”.

With C=C(C)C(=O)OCC(C)C as the molecule, how does the outcome read?
Its outcome is “inactive”.

Which outcome does the source give for CCN(CC#N)c1cccc(C)c1 here?
The outcome was “inactive”.

For COCC(C)N (stereo not given), which outcome is on record?
The outcome was “inactive”.

With CC=CC(=O)N(CC)c1ccccc1C as the molecule, how does the outcome read?
The outcome was “inactive”.

For C=CC(=O)OCC(Br)CBr (stereo not given), which AC50 is on record?
Its AC50 is 24.8 µM (active).

With CCCCCC(C)O (stereo not given) as the molecule, how does the outcome read?
The outcome was “inactive”.

Which outcome does the source give for COC(F)(F)C(F)(C(F)(F)F)C(F)(F)F here?
Its outcome is “inactive”.

With O=C1CCCCCCCCCCC(=O)OCCO1 as the molecule, how does the outcome read?
The outcome was “inactive”.

Which outcome does the source give for CC(C)(C)c1ccc(OC(=O)c2ccccc2O)cc1 here?
The outcome was “inactive”.

With Nc1ncn([C@@H]2O[C@H](CO)[C@@H](O)[C@H]2O)c(=O)n1 as the molecule, how does the outcome read?
Its outcome is “inactive”.

With [Cl][In]([Cl])[Cl] as the molecule, how does the AC50 read?
Its AC50 is 17.6 µM (active).

With CC(C)=CCC[C@H](C)CCO as the molecule, how does the outcome read?
The outcome was “inactive”.

With CCCCNc1ccc(NCCCC)c2c1C(=O)c1ccccc1C2=O as the molecule, how does the AC50 read?
The AC50 was 1.47 µM (active).

For CC(=O)NS(=O)(=O)c1ccc(N)cc1, which outcome is on record?
Its outcome is “inactive”.

Which outcome does the source give for FC(F)=C(F)OC(F)(F)C(F)(F)C(F)(F)F here?
Its outcome is “inactive”.

Which outcome does the source give for CC(C)(Oc1ccc(C2CC2(Cl)Cl)cc1)C(=O)O (stereo not given) here?
Its outcome is “inactive”.

For C=C(C)CCO, which outcome is on record?
The outcome was “inactive”.

For CC1=CC[C@H](C(C)C)C=C1, which AC50 is on record?
Its AC50 is 27.7 µM (active).

With Clc1nc2ccccc2s1 as the molecule, how does the outcome read?
The outcome was “inactive”.

For CCOC(=O)N1CCC(=C2c3ccc(Cl)cc3CCc3cccnc32)CC1, which outcome is on record?
Its outcome is “inactive”.

For CC(=O)OCCC1CCCCC1, which outcome is on record?
The outcome was “inactive”.

With C=CC(=O)OCCOC(=O)C=C as the molecule, how does the outcome read?
Its outcome is “inactive”.

For CC(=O)OCC(=O)[C@@]12N=C(C)O[C@@H]1C[C@H]1[C@@H]3CCC4=CC(=O)C=C[C@]4(C)[C@H]3[C@@H](O)C[C@@]12C, which outcome is on record?
The outcome was “inactive”.

For CC/C=C\CCOC(=O)CCCCC, which outcome is on record?
The outcome was “inactive”.

With CC(C)(C)c1n[nH]c(=O)n(N)c1=O as the molecule, how does the outcome read?
The outcome was “inactive”.

With O=C1CC2CC1C1CCCC21 (stereo not given) as the molecule, how does the AC50 read?
The AC50 was 72.4 µM (active).

For CC(C)C1=CC2=CC[C@@H]3[C@](C)(CCC[C@@]3(C)C(=O)O)[C@H]2CC1, which AC50 is on record?
Its AC50 is 19.8 µM (active).

For CCCCCC/C=C/C=O, which AC50 is on record?
Its AC50 is 47.7 µM (active).

Which outcome does the source give for O=S1(=O)OC(c2ccc(O)cc2)(c2ccc(O)cc2)c2ccccc21 here?
The outcome was “inactive”.

— PubChem BioAssay (EPA / NIEHS)
